Assay [1] addresses Lysosomal acid glucosylceramidase (Homo sapiens) (UniProt P04062). Description: Glucocerebrosidase-p2 (AID 348; in the data active means potency below about 10 µM; further: potency means the concentration at half of the fitted maximal effect). The following applies: purified GBA, blue fluorogenic substrate, 40 min. In short, it runs like this:
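Compounds titrated from 0.6 nM upwards against 0.2 nM enzyme in pH 5.9 citric acid/KH2PO4, taurocholate, tween-20; blue fluorogenic substrate 80 uM, 40 min room temperature, stopped and read Ex 365/Em 440 for AC50.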

A short description of assay [2]: AP1 Signaling Pathway (AID 357).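 Further: ME-180 reporter cells stimulated with EGF at its EC50 level; on the % scale 0 is the no-effect control and ±100 the full control effect.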 The following applies: ME-180 AP-1-bla reporter, EGF-induced, beta-lactamase ratio, 5 h; at 7.69 µM (top of the series) unless noted. The method, boiled down: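 Titration-series screen for positive or negative modulators of EC50 EGF-induced signaling in ME-180 cells carrying an AP-1-driven beta-lactamase reporter. After 5 hours at 37 degrees Celsius, CCF4 460nm/530nm emission ratio gave %Activity; AC50 values derived.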

The target of assay [3] is Cytochrome P450 1A2 (Homo sapiens) (UniProt P05177). Put plainly: p450-cyp1a2 (AID 410; calls by dose curve; further: potency means the concentration at half of the fitted maximal effect;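 on activity change, negative = inhibition: -100% = full effect of reference inhibitor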). The following applies: recombinant CYP1A2, luciferin-ME demethylation, luminescence; series mostly up to 11.4 µM. The method, boiled down: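 Inhibition was calculated relative to 57 uM furafylline (full inhibition). The reaction used human CYP1A2 at 20nM with Luciferin-ME at its Km, 100uM, driven by an NADPH-regenerating system for 60 min at room temperature.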

The nature of assay [4]: NFAT Signaling Pathway (AID 444).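 Further: carbachol stimulus at about its EC50 of 1 µM final; on the % scale 0 is the no-effect control and ±100 the full control effect.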 The following applies: Jurkat NFAT-bla M1, carbachol, beta-lactamase ratio, 5 h; at 7.69 µM (top of the series) unless noted. In short, it runs like this: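 Jurkat cells with NFAT-driven β-lactamase reporter and co-expressed M1 receptor, stimulated with carbachol (final 1 uM, ~EC50), compound titration, 5 h at 37 °C. CCF4 loaded 1 h at RT; 460/530 nm ratio gave %activity and AC50.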

Assay [5] is described as follows: Stat Signaling Pathway (AID 446).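 Further: ME-180 cervical cancer cells given 40 pM IL-6 alongside compound; SIE-controlled beta-lactamase reporter measured as 460/530 nm FRET emission ratio; on the % scale 0 is the no-effect control and ±100 the full control effect.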 The following applies: ME-180 SIE beta-lactamase reporter, IL-6 stimulated, 5 h; at 7.69 µM (top of the series) unless noted. The method, boiled down: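 Reporter line: ME-180 cervical carcinoma, SIE-beta-lactamase. Treatment: compound with 40 pM IL-6, 5 hrs, 37 C, in low-serum OPTI-MEM with 10 mM HEPES pH 7.3. Detection: 460/530 nm fluorescence.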

The target in assay [6] is Glucocorticoid receptor (Homo sapiens) (UniProt P04150). Description: GR-GFP Redistribution (AID 450;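 active means compounds whose dose series gives a full or clear partial fitted curve of increased nuclear translocation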; further: potency means the concentration at half of the fitted maximal effect). The settings on record: U2OS GR-GFP nuclear translocation, laser cytometry, 2 h.
The target is the same in assay [7]. Put plainly: GR-EFC Redistribution (AID 451; calls by dose curve; further: potency means the concentration at half of the fitted maximal effect). The following applies: CHO-K1 GR-EFC translocation, beta-gal luminescence, 2 h. The method, boiled down:
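CHO-K1 cells expressing nuclear EA and GR-ED fragments of b-gal; compounds titrated up to 46 uM final, 2 h at 37 C. GR nuclear translocation read as complemented b-gal luminescence after 1 h RT detection.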

The target in assay [8] is Mitogen-activated protein kinase 10 (Mus musculus) (UniProt Q61831). Description: JNK3 AlphaScreen Assay (AID 530).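 Further: kinase came from lysate of stimulated human HepG2 cells; signal reports phosphorylation of biotinylated GST-cJun 1-79 at Ser73 with 10 µM ATP; on the % scale 0 is the no-effect control and ±100 the full control effect.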 The settings on record: JNK3 lysate, c-Jun phosphorylation; series mostly up to 11.4 µM. The method, boiled down:
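qHTS format: compounds tested as titrations against IL-1beta/TNF-alpha-activated HepG2 lysate JNK3 with biotin-GST-cJun substrate and 10 uM ATP at room temperature. Loss of anti-phospho-cJun AlphaScreen signal indicates inhibition.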

Assay [9] has as its target 3',5'-cyclic-AMP phosphodiesterase 4B (Homo sapiens) (UniProt Q07343). Description: qHTS Assay for Inhibitors of PDE-IV (AID 607; active means well fitted activation curve with a large enough effect in the main read-out, with a control signal flat, not every such curve was filed as active; further: % of control where 0% means no effect). The settings on record: HEK293 ACTOne CNG channel cells, membrane potential fluorescence; series mostly up to 22.9 µM. In short, it runs like this:
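Cell-based read-out of cAMP via a modified cyclic nucleotide-gated channel and membrane potential dye (535/590 nm) in HEK293 cells expressing PDE4 endogenously. Compounds tested up to 22.9 uM final; 100 uM RO 20-1724 reference.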

Assay [10] can be described thus: qHTS Assay for Identification of Small Molecule Agonists for Hypoxia Response Element Signaling Pathway (AID 914; active means well fitted activation curve with a large enough effect in the signal ratio, with a control signal flat, not every such curve was filed as active; the % refers to the signal ratio; further: % of control where 0% means no effect). The following applies: ME-180 (cervical carcinoma) HRE-bla reporter, beta-lactamase ratio, CoCl2, 17 h; activation: stronger effect = higher value. The method, boiled down:
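Cells were plated overnight, pin-dosed with compound in a titration series, co-stimulated with EC50 CoCl2 and incubated 17 hours at 37 degrees Celsius. CCF4 substrate was then loaded, and AC50 values came from the 460nm/530nm ratio.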

Unmarked numbers belong to inactive results. Inconclusive results are not listed. The source made the active and inactive calls. Unless noted, the call rests on the fitted dose curve; in most records, active means well fitted curve in either direction with a large enough effect (not every such curve was filed as active); inconclusive means small, poorly fitted or top-dose-only effect, or another doubt; inactive means flat fitted curve, though single readings scatter.

Sequence of Cytochrome P450 1A2 (Homo sapiens) (P05177 whole entry, looked up): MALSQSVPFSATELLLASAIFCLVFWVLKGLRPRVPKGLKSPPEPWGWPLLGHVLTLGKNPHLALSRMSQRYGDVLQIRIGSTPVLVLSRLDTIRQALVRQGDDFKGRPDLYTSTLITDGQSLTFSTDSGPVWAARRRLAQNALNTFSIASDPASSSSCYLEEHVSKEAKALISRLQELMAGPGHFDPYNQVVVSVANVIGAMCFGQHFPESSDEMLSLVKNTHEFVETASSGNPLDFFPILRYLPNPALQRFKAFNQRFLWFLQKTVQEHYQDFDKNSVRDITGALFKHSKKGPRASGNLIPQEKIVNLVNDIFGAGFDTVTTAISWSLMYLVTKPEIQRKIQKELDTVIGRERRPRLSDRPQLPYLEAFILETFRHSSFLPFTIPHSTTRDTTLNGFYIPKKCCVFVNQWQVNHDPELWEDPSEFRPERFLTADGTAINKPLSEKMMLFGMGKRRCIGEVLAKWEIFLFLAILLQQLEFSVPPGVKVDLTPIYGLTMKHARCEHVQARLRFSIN
Sequence of Lysosomal acid glucosylceramidase (Homo sapiens) (P04062 whole entry, looked up): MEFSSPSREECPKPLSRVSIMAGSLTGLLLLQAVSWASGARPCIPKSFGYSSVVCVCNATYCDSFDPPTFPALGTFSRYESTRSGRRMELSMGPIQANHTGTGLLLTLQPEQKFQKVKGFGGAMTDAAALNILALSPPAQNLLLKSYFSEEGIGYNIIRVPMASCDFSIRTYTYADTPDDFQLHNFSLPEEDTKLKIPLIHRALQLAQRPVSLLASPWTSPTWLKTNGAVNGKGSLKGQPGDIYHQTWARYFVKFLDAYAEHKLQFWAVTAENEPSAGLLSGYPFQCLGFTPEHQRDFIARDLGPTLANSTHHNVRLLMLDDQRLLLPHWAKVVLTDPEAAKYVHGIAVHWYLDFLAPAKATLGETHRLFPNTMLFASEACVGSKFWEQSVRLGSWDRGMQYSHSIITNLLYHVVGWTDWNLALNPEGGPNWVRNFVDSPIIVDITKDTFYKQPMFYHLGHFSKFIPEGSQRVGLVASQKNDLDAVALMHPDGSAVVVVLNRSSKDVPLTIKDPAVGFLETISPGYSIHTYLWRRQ
Sequence of Glucocorticoid receptor (Homo sapiens) (P04150 whole entry, looked up): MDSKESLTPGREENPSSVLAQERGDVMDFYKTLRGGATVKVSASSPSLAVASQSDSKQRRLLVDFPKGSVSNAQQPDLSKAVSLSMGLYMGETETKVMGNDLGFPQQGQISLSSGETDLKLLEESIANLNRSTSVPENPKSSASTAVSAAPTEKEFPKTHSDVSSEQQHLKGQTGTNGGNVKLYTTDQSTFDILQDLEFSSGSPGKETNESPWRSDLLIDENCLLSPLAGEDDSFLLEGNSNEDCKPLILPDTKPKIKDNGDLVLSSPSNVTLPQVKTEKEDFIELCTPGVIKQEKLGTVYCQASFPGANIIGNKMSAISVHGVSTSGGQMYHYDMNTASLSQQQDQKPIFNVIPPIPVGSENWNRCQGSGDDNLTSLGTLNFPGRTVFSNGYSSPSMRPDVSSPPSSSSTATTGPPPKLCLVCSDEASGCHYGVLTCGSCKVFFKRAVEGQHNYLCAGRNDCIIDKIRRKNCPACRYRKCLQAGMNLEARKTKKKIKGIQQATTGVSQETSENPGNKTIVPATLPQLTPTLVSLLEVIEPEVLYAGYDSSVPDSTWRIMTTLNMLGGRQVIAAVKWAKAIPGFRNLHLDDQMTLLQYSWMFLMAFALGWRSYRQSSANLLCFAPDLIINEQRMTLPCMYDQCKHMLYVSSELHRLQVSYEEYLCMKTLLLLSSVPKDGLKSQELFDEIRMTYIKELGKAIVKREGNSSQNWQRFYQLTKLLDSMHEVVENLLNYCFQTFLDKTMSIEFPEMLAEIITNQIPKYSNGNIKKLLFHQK
Sequence of 3',5'-cyclic-AMP phosphodiesterase 4B (Homo sapiens) (Q07343 whole entry, looked up): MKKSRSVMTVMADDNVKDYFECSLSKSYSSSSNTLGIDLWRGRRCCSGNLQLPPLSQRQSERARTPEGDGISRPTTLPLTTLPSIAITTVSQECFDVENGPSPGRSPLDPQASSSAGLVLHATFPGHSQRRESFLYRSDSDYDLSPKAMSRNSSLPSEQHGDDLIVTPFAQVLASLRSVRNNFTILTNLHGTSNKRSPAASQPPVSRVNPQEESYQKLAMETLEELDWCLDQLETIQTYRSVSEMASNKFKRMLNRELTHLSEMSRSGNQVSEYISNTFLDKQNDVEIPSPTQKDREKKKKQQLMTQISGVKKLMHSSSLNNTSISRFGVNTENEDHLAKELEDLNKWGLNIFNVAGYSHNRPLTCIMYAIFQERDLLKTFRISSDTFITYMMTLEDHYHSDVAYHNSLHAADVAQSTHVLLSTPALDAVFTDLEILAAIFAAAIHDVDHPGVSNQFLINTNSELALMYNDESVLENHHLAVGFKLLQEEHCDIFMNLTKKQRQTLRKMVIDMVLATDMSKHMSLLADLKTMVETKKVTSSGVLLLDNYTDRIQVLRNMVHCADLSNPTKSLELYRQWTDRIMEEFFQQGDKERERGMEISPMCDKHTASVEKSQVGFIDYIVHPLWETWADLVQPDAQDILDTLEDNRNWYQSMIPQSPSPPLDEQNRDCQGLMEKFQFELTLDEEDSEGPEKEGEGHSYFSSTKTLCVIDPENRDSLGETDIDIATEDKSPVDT

For the molecule `N=c1nc(N)nc(N)n1-c1ccc(S(N)(=O)=O)cc1`, the Potency in assay [1] was over 11.4 µM; in assay [6] it was over 46 µM; in assay [7] it was over 9.22 µM. In addition, the activity change, negative = inhibition in [2] was 4.82%; in assay [3] it was -3.8% [at 2.29 µM]; in [4], 9.5%. Besides, the activity, negative = inhibition in [5] is 6.13%. For the same molecule, the Potency result in [8] and in assay [9] was “inactive” throughout. For the same molecule, the activation in assay [10] is 8.62%.
For `Cc1cc(C2(c3cc(C)c(O)c(C(=O)O)c3)OS(=O)(=O)c3ccccc32)cc(C(=O)O)c1O`, the Potency in [1] is over 11.4 µM; in assay [6], over 46 µM; in assay [7] it was over 9.22 µM. Further, the results for the activity change, negative = inhibition in assay [2] and in [4] were -7.31% and -1.56%, respectively. Further, the Potency result in [3], in [8] and in assay [9] was “inactive” throughout. The activity, negative = inhibition in assay [5] was 2.58%. Moreover, in assay [10], the activation was -3.84%.
Regarding `O=C(O)c1ccc(CNCc2ccccc2)cc1`, the Potency in assay [1] is over 11.4 µM; in [6], over 46 µM; in assay [7], over 9.22 µM. The activity change, negative = inhibition in assay [2] is -3.63%; in assay [4], -2.06%. Further, the Potency entry in assay [3], in assay [8] and in assay [9] was “inactive” in each case. Besides, the activity, negative = inhibition in assay [5] was 15.5%. The activation in assay [10] is 4.76%.
In the case of `Cc1ccc(S(=O)(=O)Oc2cc(S(=O)(=O)O)cc3cc(S(=O)(=O)O)cc(N)c23)cc1`, the Potency was over 11.4 µM in [1], 2 µM (active) in assay [3], over 46 µM in assay [6] and over 9.22 µM in assay [7]. Moreover, the activity change, negative = inhibition in [2] is 8.2%; in assay [4], 1.61%. Besides, the activity, negative = inhibition in assay [5] was 11.7%. The Potency result in [8] and in assay [9] was “inactive” each time. In addition, the activation in assay [10] is -7.4%.

The record behind these values is PubChem BioAssay (NCATS).
